HEK293 cAMP cs – qHTS Assay for Agonists of the Thyroid Stimulating Hormone Receptor: Activators of Intracellular cAMP Concentrations in Parental HEK 293. actives 2.5% (n = 73,000). Potency, µM (highest dose often 57.1 µM), inactives show at the top dose activation, most hits filed as activators. AID 938, 2007. parental HEK293 CNG cAMP sensor, membrane potential fluorescence; note: % of control where 0% means no effect; nearly all actives have a fitted effect of over 55% in size
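Counterscreen for endogenous-receptor signalling: CNG-channel HEK 293 cells report cAMP rise by membrane depolarization. After 60 min dye equilibration with 100 uM RO 20-1724, compounds incubated 30 min before bottom-read fluorescence at 590 nm.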
Casp1 inh – qHTS Assay for Allosteric/Competitive Inhibitors of Caspase-1; Caspase-1 enzyme, Ac-WEHD-AFC fluorogenic rate; Potency, µM (top dose mostly 57.5 µM), for the others: at the top dose activity change, negative = inhibition, actives largely listed as inhibitors; actives 0.03% (n = 75,000); AID 900, 2007;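 note: plate controls were vehicle for no effect and no substrate for full effect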
Target sequence (P29466 120-297 limits assumed): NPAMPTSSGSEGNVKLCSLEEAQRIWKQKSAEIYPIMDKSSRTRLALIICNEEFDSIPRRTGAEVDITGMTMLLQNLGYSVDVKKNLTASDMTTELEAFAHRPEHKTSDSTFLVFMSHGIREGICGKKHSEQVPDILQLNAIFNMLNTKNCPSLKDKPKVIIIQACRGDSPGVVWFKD
Target sequence (P29466 317-404 limits assumed): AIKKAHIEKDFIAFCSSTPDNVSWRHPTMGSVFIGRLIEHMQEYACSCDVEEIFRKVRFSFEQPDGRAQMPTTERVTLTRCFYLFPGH
USP2a inhib – qHTS Assay for Inhibitors of Ubiquitin-specific Protease USP2a; Potency, µM (doses to about 38.3 µM), inactives show at the top dose activity change, negative = inhibition, actives largely listed as inhibitors; AID 927, 2007; actives 0.1% (n = 60,000); Ubiquitin carboxyl-terminal hydrolase 2 (Homo sapiens), O75604; USP2a enzymatic assay, qHTS inhibition; note: nearly all actives have a fitted effect of over 60% in size
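Inhibition is measured in a cell-free coupled assay with 20 nM USP2 core, 20 nM Ub-PLA2 and 20 uM NBD C6-HPC, 2.5 h incubation. Activity normalized to NEM control.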
TSHR agonist – qHTS Assay for Agonists of the Thyroid Stimulating Hormone Receptor; Potency, µM (highest dose often 57.1 µM), without a hit: at the top dose activation, most hits filed as activators; HEK293-CNG-TSHR cells (CNG channel as cAMP sensor), membrane potential dye, cAMP; actives 0.48% (n = 73,000); Thyrotropin receptor (Homo sapiens), P16473; active = well fitted activation curve with a large enough effect in the main read-out, with a control signal flat, not every such curve was filed as active; inconclusive = small, poorly fitted or top-dose-only effect, or a change in a side signal; inactive = no such curve, though single readings can be large or run the other way; % of control where 0% means no effect;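 note: the control signal comes from parental cells without the receptor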
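cAMP rise detected as CNG-channel membrane depolarization by fluorescent dye (emission 590 nm), 30 min after compound, following 60 min dye loading containing 100 uM RO 20-1724 at room temperature. Cells: TSHR/CNG HEK 293, with parental CNG HEK 293 as control.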
CRE Fsk mod – Cell signaling CRE-BLA (Fsk stim); CHO CRE-bla reporter (cAMP response element driving beta-lactamase), forskolin EC10, beta-lactamase ratio; Potency, µM (top dose mostly 38.2 µM), for inactives: at the top dose activity change, negative = inhibition, hits mostly activators; actives 2.5% (n = 71,000); active = well fitted activation curve with a large enough effect in the signal ratio, with a control signal flat, not every such curve was filed as active; inconclusive = small, poorly fitted or top-dose-only effect, or effect the other way, or a change in a side signal; the % refers to the signal ratio; note: % of control where 0% means no effect
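Forskolin analogue NKH 477 at EC10 stimulated CRE-driven beta-lactamase in CHO cells alongside compound dilution series. Beta-lactamase was measured with CCF4, excitation 405 nm, emission ratio 460/530 nm.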
Casp7 inh – qHTS Assay for Allosteric/Competitive Inhibitors of Caspase-7; actives 0.02% (n = 75,000); Potency, µM (doses to about 57.5 µM), without a hit: at the top dose activity change, negative = inhibition, usual class: inhibitors; recombinant caspase-7, Ac-DEVD-AFC fluorescence rate; P55210; active = well fitted inhibition curve with a large enough effect in the main read-out, with a control signal flat, not every such curve was filed as active; inconclusive = small, poorly fitted or top-dose-only effect, or a change in a side signal; note: % of control where 0% means no effect
Target sequence (P55210 24-198 limits assumed): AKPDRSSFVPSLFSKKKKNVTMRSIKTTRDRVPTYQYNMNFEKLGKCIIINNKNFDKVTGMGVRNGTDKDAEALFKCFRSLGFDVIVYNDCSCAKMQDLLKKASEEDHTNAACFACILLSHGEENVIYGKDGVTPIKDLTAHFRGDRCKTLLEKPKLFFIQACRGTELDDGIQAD
Target sequence (P55210 207-303 limits assumed): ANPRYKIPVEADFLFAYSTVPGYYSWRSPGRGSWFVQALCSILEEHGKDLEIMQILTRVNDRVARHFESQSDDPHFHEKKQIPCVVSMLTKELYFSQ
Numbers without * were called inactive; [ ] = dose if it differs, or a comment. The list is not random: actives were taken first. Their share in the collection is about 5%. Unless noted, calls come from the whole dose curve; as a rule, active = well fitted curve in the direction sought with a large enough effect; inconclusive = small, poorly fitted or top-dose-only effect, or another doubt; inactive = no such curve, though single readings can be large; an effect the other way counts as inactive or inconclusive. Potency is the fitted concentration of half-maximal effect.

Results for COc1ccc(-c2cc(-c3ccccc3)nc(N3CCCC3)n2)cc1OC ?
HEK293 cAMP cs: 11%[11.4 µM]; USP2a inhib: 11%[7.66 µM]; TSHR agonist: 3.2µM*; CRE Fsk mod: 3.2µM*; Casp7 inh: inconclusive

What do the screens show for `Nc1nc2nccc(-c3ccc(Cl)cc3)n2n1`?
HEK293 cAMP cs: 2%; Casp1 inh: -1%; USP2a inhib: -1%; TSHR agonist: -8%; CRE Fsk mod: 17%; Casp7 inh: -1%

How did CN(C)C(=O)c1ccc(-c2nc(N3CCOCC3)c3ccccc3n2)cc1 do in these assays?
HEK293 cAMP cs: -9%; Casp1 inh: 0%; USP2a inhib: 3%; TSHR agonist: 3%; CRE Fsk mod: 10µM*; Casp7 inh: -3%

Results for CCOC(=O)c1oc2ccc(Br)cc2c1CSc1nnc(C)s1 ?
HEK293 cAMP cs: 32µM*; Casp1 inh: -4%; USP2a inhib: -3%; TSHR agonist: inconclusive; CRE Fsk mod: inconclusive; Casp7 inh: -1%

How did Cc1ccc(S(=O)(=O)c2c(N)n(CCN3CCOCC3)c3nc4ccccc4nc23)cc1C do in these assays?
HEK293 cAMP cs: -6%; Casp1 inh: -5%; USP2a inhib: 4%; TSHR agonist: 0%; CRE Fsk mod: 5%; Casp7 inh: -4%

What do the screens show for `O=C(OC1Cc2c(O)cc(O)cc2OC1c1cc(O)c(O)c(O)c1-c1c(C2Oc3cc(O)cc(O)c3CC2O)cc(O)c(O)c1O)c1cc(O)c(O)c(O)c1` (stereo unspecified)?
Casp1 inh: 0%; USP2a inhib: 10µM*; Casp7 inh: -27%

Results for Clc1ccc(C(c2nnnn2C2CCCCC2)N(Cc2cccnc2)Cc2ccco2)cc1 (stereo unspecified) ?
HEK293 cAMP cs: 3.2µM*; Casp1 inh: 0%; USP2a inhib: 109%; TSHR agonist: inconclusive; CRE Fsk mod: -2%; Casp7 inh: -1%

Results for CC(=O)N1CCC2(CCCN(C(c3ccccc3)c3ccccc3)C2)CC1 ?
HEK293 cAMP cs: 16µM*; Casp1 inh: -3%; USP2a inhib: 50%; TSHR agonist: inconclusive; CRE Fsk mod: inconclusive; Casp7 inh: -4%

What do the screens show for `CC(CCc1ccccc1)NC(=O)c1cc2sccc2n1C` (stereo unspecified)?
HEK293 cAMP cs: 41%; Casp1 inh: -2%; TSHR agonist: 25µM*; Casp7 inh: -3%

What do the screens show for `COc1ccc2c(c1)c1ncn(Cc3ccco3)c(=O)c1n2C`?
HEK293 cAMP cs: inconclusive; Casp1 inh: -3%; USP2a inhib: 27%; TSHR agonist: inconclusive; CRE Fsk mod: 1µM*; Casp7 inh: -2%

How did COc1ccc(-c2nn(C)c(=O)c3ccccc23)cc1CNC(=O)c1ccco1 do in these assays?
HEK293 cAMP cs: -2%; Casp1 inh: -2%; USP2a inhib: 39%; TSHR agonist: 14%; CRE Fsk mod: inconclusive; Casp7 inh: 1%

What do the screens show for `COC(=O)[C@@H]1[C@@H]2C[C@H]3c4[nH]c5ccccc5c4CCN3C[C@@H]2CC[C@@H]1OS(=O)(=O)O`?
HEK293 cAMP cs: 1%[11.4 µM]; Casp1 inh: -1%[11.5 µM]; TSHR agonist: -1%[11.4 µM]; CRE Fsk mod: 4%[7.6 µM]; Casp7 inh: -3%[11.5 µM]

How did CC(=O)[C@]1(O)CC[C@@H]2[C@H]3C[C@@H](C)C4=CC(=O)CC[C@@]4(C)[C@H]3[C@@H](O)C[C@]21C do in these assays?
HEK293 cAMP cs: inconclusive; Casp1 inh: 2%[11.5 µM]; TSHR agonist: inconclusive; CRE Fsk mod: 4%[7.6 µM]; Casp7 inh: -5%[11.5 µM]

What do the screens show for `CCc1nnc(NC(=O)CSc2nnc(-c3ccccc3O)n2-c2ccc(C)cc2)s1`?
HEK293 cAMP cs: inconclusive; Casp1 inh: -3%; USP2a inhib: 21%; TSHR agonist: inconclusive; CRE Fsk mod: -2%; Casp7 inh: -2%

What do the screens show for `COC(=O)NC(c1ccc(F)cc1)C(C(C)=O)C(=O)OC` (stereo unspecified)?
HEK293 cAMP cs: 8%[11.4 µM]; Casp1 inh: 0%[11.5 µM]; TSHR agonist: 3%[11.4 µM]; Casp7 inh: 2%[11.5 µM]

Results for CCC(CC)C(=O)NCCNC(=O)C(CC)CC ?
HEK293 cAMP cs: inconclusive; Casp1 inh: 0%; USP2a inhib: 30%; TSHR agonist: inconclusive; CRE Fsk mod: 2µM*; Casp7 inh: -6%

What do the screens show for `O=C(c1cc(-c2ccc(O)cc2)on1)N1CCc2ccccc2C1`?
HEK293 cAMP cs: 20µM*; Casp1 inh: -14%; TSHR agonist: inconclusive; CRE Fsk mod: inconclusive; Casp7 inh: -8%

Results for Cc1nn(-c2ccc(F)cc2)c2sc(C(=O)N3CCCCCC3)cc12 ?
HEK293 cAMP cs: 24%; Casp1 inh: -1%; USP2a inhib: -12%; CRE Fsk mod: 1µM*

How did CCOC(=O)c1oc2cccc(O)c2c1CN1CCOCC1 do in these assays?
HEK293 cAMP cs: 20%; Casp1 inh: 0%; USP2a inhib: 6%; TSHR agonist: 0%; CRE Fsk mod: 13µM*; Casp7 inh: 0%

How did CCCN(CCC)S(=O)(=O)c1cc(Br)cc2c1N(C(=O)CC)CC2 do in these assays?
HEK293 cAMP cs: 25µM*; Casp1 inh: -1%; USP2a inhib: 11%; TSHR agonist: inconclusive; CRE Fsk mod: 11%; Casp7 inh: 1%

What do the screens show for `CCc1cc2c(nc1CC)CCN(CC/C(C)=N/O[C@@H](C)CN1CCCc3nc(C)c(C)cc31)C2`?
HEK293 cAMP cs: 30%[11.4 µM]; Casp1 inh: -2%[11.5 µM]; TSHR agonist: 19%[11.4 µM]; Casp7 inh: -10%[11.5 µM]

How did [O-][n+]1c(CN2CCCCC2)nc2cccc3c2c1-c1ccccc1-3 do in these assays?
HEK293 cAMP cs: -4%[11.4 µM]; Casp1 inh: -7%[11.5 µM]; TSHR agonist: 3%[11.4 µM]; CRE Fsk mod: -10%[7.6 µM]; Casp7 inh: -7%[11.5 µM]

Results for OC[C@@H]1O[C@@H](n2cnc3cncnc32)[C@@H](O)[C@H]1O ?
HEK293 cAMP cs: 17%; Casp1 inh: -2%; USP2a inhib: 1%; TSHR agonist: -10%; CRE Fsk mod: inconclusive; Casp7 inh: 2%

Results for CCC(=O)Nc1ccc(NC(=O)c2cc3ccccc3o2)cc1 ?
HEK293 cAMP cs: -16%; Casp1 inh: -2%; USP2a inhib: 9%; TSHR agonist: -2%; CRE Fsk mod: -1%; Casp7 inh: -2%

What do the screens show for `CC1=NCC[N@@+]1(CCc1ccccc1)Cc1ccccc1`?
HEK293 cAMP cs: 8%[11.4 µM]; Casp1 inh: -3%[11.5 µM]; TSHR agonist: 3%[11.4 µM]; CRE Fsk mod: -5%[7.6 µM]; Casp7 inh: 1%[11.5 µM]

How did N#Cc1cccc(NC(=O)N2CCCC3(CCN(C(=O)c4ccco4)CC3)C2)c1 do in these assays?
HEK293 cAMP cs: 1%; Casp1 inh: -2%; USP2a inhib: 24%; TSHR agonist: 9%; CRE Fsk mod: inconclusive; Casp7 inh: 2%

What do the screens show for `COc1ccc(-c2cc(C(F)(F)F)nc(N3CCOCC3)n2)cc1OC`?
HEK293 cAMP cs: inconclusive; Casp1 inh: -2%; USP2a inhib: 26%; TSHR agonist: inconclusive; CRE Fsk mod: inconclusive; Casp7 inh: -1%

Bioassay records: PubChem BioAssay, National Center for Advancing Translational Sciences (NCATS)
